In PubChem BioAssay (Tox21):
“And” between values parts separate entries of the source, which are not always exact repeats. Equal values may be shown once. Where a structure was tested more than once in an assay, its records may differ in their call. The source made the active and inactive calls. Entries that show only a call come without a potency. Unless noted, the call rests on the fitted dose curve; in most records, active means well fitted curve in the direction sought with a large enough effect in the repeat runs; inconclusive means weak or mixed curves; inactive means no such curve, though single readings can be large; an effect the other way counts as inactive or inconclusive.

Columns and labels:
[1] = qHTS assay to identify small molecule antagonists of the thyroid receptor (TR) signaling pathway - cell viability counter screen (AID 743064); further: nearly all actives have a fitted effect of over 50% in size; further: potency means the concentration at half of the fitted maximal effect
Summary of the method: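 Same-well viability check: GH3.TRE-Luc cells stimulated with 1 nM T3 alongside test compound for 23.5 h, followed by CellTiter-Fluor fluorescence.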

[2] = target: Estrogen receptor (Homo sapiens) (UniProt P03372); assay: qHTS assay to identify small molecule antagonists of the estrogen receptor alpha (ER-alpha) signaling pathway (AID 743069; active means well fitted curve in the direction sought with a large enough effect in the signal ratio in the repeat runs, not every such curve was filed as active; inconclusive means weak or mixed curves, or effect the other way; inactive means no such curve, though single readings can be large or run the other way; the % refers to the signal ratio; further: potency means the concentration at half of the fitted maximal effect)
Summary of the method: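 HEK293 cells stably carrying an ER-alpha-UAS-bla beta-lactamase reporter were pre-cultured overnight in 2% charcoal-stripped FBS medium. Test compounds in DMSO were added together with 17beta-estradiol for 18 hr at 37C. Read-out was fluorescence after 2 hr with LiveBLAzer B/G FRET substrate at room temperature.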

[3] = qHTS assay to identify small molecule antagonists of the estrogen receptor alpha (ER-alpha) signaling pathway - cell viability counter screen (AID 743074; calls by dose curve; further: nearly all actives have a fitted effect of over 45% in size)
[4] = target: Estrogen receptor (Homo sapiens) (UniProt P03372); assay: qHTS assay to identify small molecule agonists of the estrogen receptor alpha (ER-alpha) signaling pathway (AID 743075; calls by dose curve; further: potency means the concentration at half of the fitted maximal effect)
[5] = target: Estrogen receptor (Homo sapiens) (UniProt P03372); assay: qHTS assay to identify small molecule agonists of the estrogen receptor alpha (ER-alpha) signaling pathway using the BG1 cell line (AID 743079); further: nearly all actives have a fitted effect of over 20% in size; further: potency means the concentration at half of the fitted maximal effect
[6] = qHTS assay to identify small molecule antagonists of the estrogen receptor alpha (ER-alpha) signaling pathway using the BG1 cell line (AID 743080; calls by dose curve;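 further: BG1 cells stimulated with 17beta-estradiol alongside compound; nearly all actives have a fitted effect of over 25% in size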; further: potency means the concentration at half of the fitted maximal effect)
Summary of the method: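 Luminescence from a 4×ERE-luciferase reporter in BG1-Luc-4E2 cells served as read-out. Cells, pre-cultured 5 days in stripped-serum phenol-red-free medium, were exposed to compound with 17beta-estradiol co-stimulation for 21.5 h at 37 C.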

[7] = qHTS assay to identify small molecule antagonists of the estrogen receptor alpha (ER-alpha) signaling pathway using the BG1 cell line - cell viability counter screen (AID 743081);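 further: compound given together with 17beta-estradiol as the ER stimulus; series mostly up to about 70 µM; nearly all actives have a fitted effect of over 45% in size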
[8] = target: Aromatase (Homo sapiens) (UniProt P11511); assay: qHTS assay to identify aromatase inhibitors (AID 743083); further: nearly all actives have a fitted effect of over 55% in size; further: potency means the concentration at half of the fitted maximal effect
[9] = qHTS assay to identify aromatase inhibitors - cell viability counter screen (AID 743084);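 further: cells stimulated with testosterone during compound exposure; nearly all actives have a fitted effect of over 55% in size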; further: potency means the concentration at half of the fitted maximal effect
[10] = target: Aryl hydrocarbon receptor (Homo sapiens) (UniProt P35869); assay: qHTS assay to identify small molecule that activate the aryl hydrocarbon receptor (AhR) signaling pathway (AID 743085); further: nearly all actives have a fitted effect of over 15% in size; further: potency means the concentration at half of the fitted maximal effect;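 on activation: HG2L7.5c1 human HepG2 liver cells with stably integrated DRE-driven firefly reporter; series mostly up to about 70 µM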
Summary of the method: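 Reporter assay in engineered HepG2 line HG2L7.5c1, whose plasmid carries twenty dioxin responsive elements upstream of firefly luciferase. Treatment lasted 24 h at 37C; ONE-Glo luminescence gauged induction.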

[11] = qHTS assay to identify small molecule that activate the aryl hydrocarbon receptor (AhR) signaling pathway - cell viability counter screen (AID 743086); further: nearly all actives have a fitted effect of over 45% in size; further: potency means the concentration at half of the fitted maximal effect
Summary of the method: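 HepG2-AhR-luc (HG2L7.5c1) cells, 4000/well, were preincubated 5 h at 37C, exposed to compound in qHTS format for 24 hr at 37C, then given CellTiter-Fluor for 30 min; viability was read as fluorescence in the reporter wells.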

[12] = target: Peroxisome proliferator-activated receptor gamma (Homo sapiens) (UniProt P37231); assay: qHTS assay to identify small molecule agonists of the peroxisome proliferator-activated receptor gamma (PPARg) signaling pathway (AID 743094; active means well fitted activation curve with a large enough effect in the signal ratio in the repeat runs, not every such curve was filed as active; inconclusive means weak or mixed curves, or effect the other way; inactive means no such curve, though single readings can be large or run the other way; the % refers to the signal ratio)
Summary of the method: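 GeneBLAzer PPARg UAS-bla HEK293H cells were plated, rested 5 h, then exposed to compounds for 17 h at 37C. Beta-lactamase activity was read by LiveBLAzer B/G FRET substrate fluorescence after 1 h at room temperature.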

[13] = qHTS assay to identify small molecule antagonists of the peroxisome proliferator-activated receptor gamma (PPARg) signaling pathway - cell viability counter screen (AID 743194); further: nearly all actives have a fitted effect of over 55% in size; further: potency means the concentration at half of the fitted maximal effect
Summary of the method: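 PPARg-UAS-bla HEK293H cells were plated, rested 5 h at 37 C, then treated with compounds plus rosiglitazone (50 nM final) for 17 h at 37 C; viability was then read by CellTiter-Glo luminescence after 30 min at room temperature.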

[14] = qHTS assay for small molecule activators of the heat shock response signaling pathway (AID 743210; active means well fitted activation curve with a large enough effect in the signal ratio in the repeat runs, with a control signal flat, not every such curve was filed as active; inconclusive means weak or mixed curves; the % refers to the signal ratio; further: series mostly up to about 63 µM)
Summary of the method: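 HSE-bla HeLa cells (beta-lactamase reporter under heat shock response elements) were exposed to compounds for 5 h at 37 C, then loaded with LiveBLAzer B/G FRET substrate for 2.5 h at room temperature before fluorescence reading.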

[15] = qHTS assay for small molecule agonists of the antioxidant response element (ARE) signaling pathway (AID 743202; active means well fitted activation curve with a large enough effect in the signal ratio in the repeat runs, not every such curve was filed as active; inconclusive means weak or mixed curves, or effect the other way; inactive means no such curve, though single readings can be large or run the other way; the % refers to the signal ratio; further: potency means the concentration at half of the fitted maximal effect)
Summary of the method: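 Read-out: LiveBLAzer B/G FRET substrate fluorescence after 2 h at room temperature, following 16 h compound treatment at 37 C of HepG2 cells carrying an ARE-driven beta-lactamase reporter.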

[16] = qHTS assay for small molecule activators of the heat shock response signaling pathway - cell viability counter screen (AID 743209); further: nearly all actives have a fitted effect of over 50% in size
Summary of the method: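 HSE-bla HeLa cells plated overnight, then exposed to Tox21 compounds (23 nL in DMSO) for 5 h at 37 C. After the bla reporter read, CellTiter-Glo was added in the same wells and luminescence read after 30 min at room temperature.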

[17] = test system: thyroid hormone receptor (rat, GH3 cells); assay: qHTS assay to identify small molecule agonists of the thyroid receptor (TR) signaling pathway (AID 743066; calls by dose curve)
[18] = qHTS assay for small molecule agonists of the antioxidant response element (ARE) signaling pathway - cell viability counter screen (AID 743203; calls by dose curve; further: nearly all actives have a fitted effect of over 55% in size)
Summary of the method: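 ARE-bla HepG2 cells were plated, rested 5 h at 37C/5% CO2, then exposed to compounds in DMSO for 16 h. Viability was read as CellTiter-Glo luminescence after 30 min at room temperature, in the same wells as the ARE screen.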

[19] = qHTS assay to identify small molecule antagonists of the thyroid receptor (TR) signaling pathway (AID 743065); further: nearly all actives have a fitted effect of over 55% in size; further: potency means the concentration at half of the fitted maximal effect
Summary of the method: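 GH3.TRE-Luc rat pituitary cells carrying two TR response elements driving luciferase were plated for 4 h, given compound plus 1 nM T3 (final), and incubated 23.5 h at 37 C. ONE-Glo luminescence measured reporter inhibition; CellTiter-Fluor fluorescence tracked cytotoxicity.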

[20] = target: Peroxisome proliferator-activated receptor gamma (Homo sapiens) (UniProt P37231); assay: qHTS assay to identify small molecule antagonists of the peroxisome proliferator-activated receptor gamma (PPARg) signaling pathway (AID 743191; calls by dose curve; further: series mostly up to about 63 µM; nearly all actives have a fitted effect of over 30% in size)
Summary of the method: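 GeneBLAzer PPARg UAS-bla HEK293H cells carrying a UAS-driven beta-lactamase reporter were plated at 3000 cells/well, preincubated 5 h at 37C, then given compound for 17 h at 37C; LiveBLAzer B/G FRET substrate was read after 1 h at room temperature.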

Sequence of Aromatase (Homo sapiens) (P11511 whole entry, looked up): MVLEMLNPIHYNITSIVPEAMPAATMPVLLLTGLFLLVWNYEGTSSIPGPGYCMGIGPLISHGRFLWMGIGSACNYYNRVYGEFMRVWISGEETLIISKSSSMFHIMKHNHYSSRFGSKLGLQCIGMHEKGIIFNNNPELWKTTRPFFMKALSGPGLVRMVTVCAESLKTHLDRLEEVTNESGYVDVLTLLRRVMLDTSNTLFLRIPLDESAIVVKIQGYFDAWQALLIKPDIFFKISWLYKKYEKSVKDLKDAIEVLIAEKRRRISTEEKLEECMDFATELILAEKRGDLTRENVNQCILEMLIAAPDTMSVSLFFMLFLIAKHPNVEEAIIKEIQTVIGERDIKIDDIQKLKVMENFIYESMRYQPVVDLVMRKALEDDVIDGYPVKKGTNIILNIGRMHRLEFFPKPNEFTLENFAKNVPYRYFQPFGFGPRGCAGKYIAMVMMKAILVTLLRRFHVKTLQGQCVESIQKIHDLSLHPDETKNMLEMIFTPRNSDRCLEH
Sequence of Aryl hydrocarbon receptor (Homo sapiens) (P35869 whole entry, looked up): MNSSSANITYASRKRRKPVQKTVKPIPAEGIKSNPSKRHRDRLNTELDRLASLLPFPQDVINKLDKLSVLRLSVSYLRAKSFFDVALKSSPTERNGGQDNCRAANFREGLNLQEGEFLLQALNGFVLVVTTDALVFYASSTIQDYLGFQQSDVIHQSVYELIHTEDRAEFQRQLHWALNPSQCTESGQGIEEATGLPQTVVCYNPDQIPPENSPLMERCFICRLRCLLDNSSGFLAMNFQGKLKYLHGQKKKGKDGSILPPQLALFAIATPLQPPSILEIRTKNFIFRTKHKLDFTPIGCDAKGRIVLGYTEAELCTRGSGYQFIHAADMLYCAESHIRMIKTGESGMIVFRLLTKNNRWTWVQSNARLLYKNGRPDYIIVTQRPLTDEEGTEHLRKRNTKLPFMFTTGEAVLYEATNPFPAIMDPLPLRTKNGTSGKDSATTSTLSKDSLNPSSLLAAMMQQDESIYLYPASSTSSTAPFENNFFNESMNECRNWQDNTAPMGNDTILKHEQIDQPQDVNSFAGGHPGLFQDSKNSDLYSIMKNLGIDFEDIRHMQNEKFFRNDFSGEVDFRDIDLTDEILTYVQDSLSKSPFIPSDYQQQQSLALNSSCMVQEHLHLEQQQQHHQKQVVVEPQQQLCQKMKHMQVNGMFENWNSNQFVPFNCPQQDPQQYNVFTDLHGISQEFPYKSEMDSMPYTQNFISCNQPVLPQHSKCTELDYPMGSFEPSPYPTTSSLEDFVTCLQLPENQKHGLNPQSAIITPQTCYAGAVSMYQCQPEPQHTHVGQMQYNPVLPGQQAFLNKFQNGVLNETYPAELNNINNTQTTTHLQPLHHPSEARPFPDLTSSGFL
Sequence of Estrogen receptor (Homo sapiens) (P03372 whole entry, looked up): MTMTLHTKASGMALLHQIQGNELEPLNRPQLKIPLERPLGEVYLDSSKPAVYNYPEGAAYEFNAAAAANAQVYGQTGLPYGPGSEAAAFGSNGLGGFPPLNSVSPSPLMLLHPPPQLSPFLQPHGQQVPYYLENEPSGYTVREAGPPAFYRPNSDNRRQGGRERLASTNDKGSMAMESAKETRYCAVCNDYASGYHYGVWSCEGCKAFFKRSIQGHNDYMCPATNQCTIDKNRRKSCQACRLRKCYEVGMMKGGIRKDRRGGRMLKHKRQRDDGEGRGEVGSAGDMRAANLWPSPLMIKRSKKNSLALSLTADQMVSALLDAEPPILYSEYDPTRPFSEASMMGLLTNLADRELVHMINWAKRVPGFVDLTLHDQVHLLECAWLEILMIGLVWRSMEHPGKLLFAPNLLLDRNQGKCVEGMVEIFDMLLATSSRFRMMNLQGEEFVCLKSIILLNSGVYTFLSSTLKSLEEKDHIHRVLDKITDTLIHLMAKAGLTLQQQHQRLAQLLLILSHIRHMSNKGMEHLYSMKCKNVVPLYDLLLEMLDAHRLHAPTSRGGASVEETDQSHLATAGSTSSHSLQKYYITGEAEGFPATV
Sequence of Peroxisome proliferator-activated receptor gamma (Homo sapiens) (P37231 whole entry, looked up): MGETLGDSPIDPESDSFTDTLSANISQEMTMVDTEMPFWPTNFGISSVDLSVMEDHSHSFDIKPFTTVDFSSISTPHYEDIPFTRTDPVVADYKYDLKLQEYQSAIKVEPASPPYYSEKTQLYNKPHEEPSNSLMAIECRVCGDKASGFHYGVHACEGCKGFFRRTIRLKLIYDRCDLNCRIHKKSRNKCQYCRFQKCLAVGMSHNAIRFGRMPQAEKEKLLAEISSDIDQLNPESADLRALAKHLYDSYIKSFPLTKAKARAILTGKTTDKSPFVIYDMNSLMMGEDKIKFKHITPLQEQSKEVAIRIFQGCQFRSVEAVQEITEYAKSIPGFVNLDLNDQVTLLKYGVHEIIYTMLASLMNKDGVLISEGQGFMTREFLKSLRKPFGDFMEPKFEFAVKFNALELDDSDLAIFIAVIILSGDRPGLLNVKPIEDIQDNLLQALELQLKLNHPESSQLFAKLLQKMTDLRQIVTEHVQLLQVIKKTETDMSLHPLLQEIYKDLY

Row | Compound | Potency [1] | Potency [2] | Potency [3] | Potency [4] | Potency [5] | Potency [6] | Potency [7] | Potency [8] | Potency [9] | Potency [10] | Potency [11] | Potency [12] | Potency [13] | Potency [14] | Potency [15] | Potency [16] | Potency [17] | Potency [18] | Potency [19] | Potency [20]
1 | C#C[C@]1(O)CC[C@H]2[C@@H]3CCC4=Cc5oncc5C[C@]4(C)[C@H]3CC[C@@]21C | inactive and 61.1 µM (active) | 49 µM [inconclusive] (active) | inactive | 3.38 µM [inconclusive] (active) and 6.17 µM [activator] (active) | 668 nM (active) and 969 nM (active) | inactive and 61.1 µM (active) | inactive | inactive | inactive | inactive | inactive | inactive | 54.9 µM (active) | inactive | – | – | – | – | – | –
2 | CCCC(=O)O | inactive | – | inactive | – | – | – | inactive | inactive | inactive | inactive | – | inactive | inactive | inactive | inactive | inactive | – | – | – | –
3 | OC[C@H]1O[C@@H]2O[C@H]3[C@H](O)[C@@H](O)[C@@H](O[C@H]4[C@H](O)[C@@H](O)[C@@H](O[C@H]5[C@H](O)[C@@H](O)[C@@H](O[C@H]6[C@H](O)[C@@H](O)[C@@H](O[C@H]7[C@H](O)[C@@H](O)[C@@H](O[C@H]8[C@H](O)[C@@H](O)[C@@H](O[C@H]1[C@H](O)[C@H]2O)O[C@@H]8CO)O[C@@H]7CO)O[C@@H]6CO)O[C@@H]5CO)O[C@@H]4CO)O[C@@H]3CO | inactive | – | inactive | – | – | – | inactive | – | – | – | inactive | – | inactive | inactive | inactive | inactive | inactive | inactive | – | –
4 | COc1ccccc1/C=C/C=O | – | inactive | inactive | inactive | inactive | inactive | inactive | inactive | inactive | – | inactive | inactive | – | – | inactive | inactive | inactive | inactive | 62.8 µM (active) | –
5 | CC(C)(C)NC(=O)[C@H]1CC[C@H]2[C@@H]3CC[C@H]4NC(=O)C=C[C@]4(C)[C@H]3CC[C@]12C | – | inactive | inactive | inactive | inactive | inactive | inactive | inactive | inactive | inactive | inactive | inactive | – | inactive | 53.9 µM (active) | inactive | – | – | – | –
6 | CCCCc1oc2ccccc2c1C(=O)c1cc(I)c(OCCN(CC)CC)c(I)c1 | – | inactive | – | inactive | inactive | inactive | inactive | inactive and 43.6 µM (active) | inactive and 43.6 µM (active) | – | – | – | 13.9 µM (active) | – | – | inactive | – | – | – | –
7 | CN(C)CCN(Cc1cccs1)c1ccccn1 | – | inactive | inactive | inactive | inactive | inactive | inactive | – | – | – | – | inactive | inactive | inactive | inactive | inactive | inactive | inactive | – | –
8 | Cc1cccc([N+](=O)[O-])c1C | – | inactive | inactive | inactive | inactive | inactive | inactive | inactive | inactive | inactive | – | inactive | – | inactive | inactive | inactive | inactive | – | – | inactive
9 | O=C=Nc1ccc(Cc2ccc(N=C=O)cc2)cc1 | – | – | inactive | – | – | – | inactive | – | – | – | inactive | – | inactive | inactive | – | inactive | inactive | – | inactive | –
10 | Nc1ccccc1N | – | – | inactive | inactive | inactive | inactive | – | inactive | inactive | 27.9 µM (active) and 19.8 µM (active) | 19.8 µM (active) | inactive | – | inactive | 0.788 µM (active) | inactive | inactive | inactive | 5.45 µM (active) | –
11 | O=C1c2cccc(O)c2C(=O)c2c(O)cccc21 | – | – | inactive | – | – | – | – | inactive | inactive | inactive | inactive | inactive | inactive | inactive | – | inactive | inactive | inactive | inactive | –
12 | OC1CCCCCCCCCCC1 | – | inactive | inactive | inactive | inactive | inactive | inactive | inactive | inactive | inactive | – | inactive | inactive | inactive | inactive | inactive | inactive | – | – | –
13 | CN(C)C(=N)N=C(N)N | – | – | inactive | – | – | – | inactive | – | inactive | – | inactive | – | – | – | inactive | inactive | inactive | inactive | – | –
14 | COc1ccc(OC)c(C(O)CNC(=O)CN)c1 (stereo not drawn) | – | inactive | inactive | inactive | inactive | inactive | inactive | inactive | inactive | inactive | – | inactive | – | inactive | inactive | inactive | – | inactive | – | inactive
15 | c1ccc2c(c1)Oc1ccccc1S2 | – | inactive | inactive | inactive | inactive and 61.1 µM (active) | inactive | inactive | inactive | inactive | – | inactive | – | – | inactive | inactive | inactive | inactive | inactive | – | –
